Laboratory results from PubChem BioAssay AID504920 (Johns Hopkins Ion Channel Center, 2011).
Activity calls are given as the source filed them.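 How the source made its calls: active means peak hERG channel inhibition above 30% at some tested dose, together with a fitted dose response curve; inactive means no hERG inhibition at any dose, or no curve.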

Biological target: Voltage-gated inwardly rectifying potassium channel KCNH2 (Homo sapiens) (UniProt Q12809)
Experiment: hERG channel inhibition, SAR follow-up, selectivity assay for KCNK9 inhibitor project, FluxOR Tl flux, hERG-expressing cells (AID 504920)

Sequence of Voltage-gated inwardly rectifying potassium channel KCNH2 (Homo sapiens) (Q12809 whole entry, looked up): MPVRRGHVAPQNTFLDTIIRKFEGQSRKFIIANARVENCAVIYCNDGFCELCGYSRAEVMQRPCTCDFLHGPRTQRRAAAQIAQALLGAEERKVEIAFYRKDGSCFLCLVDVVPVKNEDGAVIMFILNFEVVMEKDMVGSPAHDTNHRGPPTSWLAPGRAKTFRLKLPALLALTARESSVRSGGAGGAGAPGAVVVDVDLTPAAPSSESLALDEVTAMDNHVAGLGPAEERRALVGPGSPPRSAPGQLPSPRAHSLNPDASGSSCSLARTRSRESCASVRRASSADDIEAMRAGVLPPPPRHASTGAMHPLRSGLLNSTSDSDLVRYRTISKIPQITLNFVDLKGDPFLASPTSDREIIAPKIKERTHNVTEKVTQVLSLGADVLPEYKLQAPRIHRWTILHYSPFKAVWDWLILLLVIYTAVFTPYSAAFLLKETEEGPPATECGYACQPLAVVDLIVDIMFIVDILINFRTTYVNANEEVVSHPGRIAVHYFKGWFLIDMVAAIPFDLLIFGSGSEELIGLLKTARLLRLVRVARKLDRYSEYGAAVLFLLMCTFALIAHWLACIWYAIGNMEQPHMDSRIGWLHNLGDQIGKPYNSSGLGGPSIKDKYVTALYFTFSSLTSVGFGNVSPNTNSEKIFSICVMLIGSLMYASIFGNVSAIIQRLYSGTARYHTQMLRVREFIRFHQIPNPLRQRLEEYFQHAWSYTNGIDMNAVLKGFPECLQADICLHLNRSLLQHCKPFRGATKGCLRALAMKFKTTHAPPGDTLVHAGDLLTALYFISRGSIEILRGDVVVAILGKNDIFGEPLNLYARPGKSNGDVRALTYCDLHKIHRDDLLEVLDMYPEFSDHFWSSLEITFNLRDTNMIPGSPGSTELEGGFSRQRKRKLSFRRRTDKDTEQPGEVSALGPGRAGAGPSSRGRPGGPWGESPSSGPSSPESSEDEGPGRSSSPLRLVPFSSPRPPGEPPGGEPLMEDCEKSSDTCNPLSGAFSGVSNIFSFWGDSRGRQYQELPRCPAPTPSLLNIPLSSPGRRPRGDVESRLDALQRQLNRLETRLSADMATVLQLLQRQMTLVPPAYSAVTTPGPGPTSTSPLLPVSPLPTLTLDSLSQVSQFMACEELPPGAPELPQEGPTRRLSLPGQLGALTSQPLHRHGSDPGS

Compound	outcome
Cc1cccc(C(=O)Nc2ccccc2C(=O)Nc2ccccc2)c1	inactive
Cc1cccc(NC(=O)c2ccccc2NC(=O)c2ccccc2)c1	inactive
Cc1cccc(C(=O)Nc2cccc(C(=O)Nc3ccccc3)c2)c1	inactive
Cc1cccc(C(=O)Nc2ccc(C(=O)Nc3ccccc3)cc2)c1	inactive
Cc1cccc(NC(=O)c2cccc(NC(=O)c3ccccc3)c2)c1	inactive
